We go through 20 molecules from the supplement of paper PMC13380429.

Experiment [1] concerns Vero E6 infected with SARS-CoV-2. Kind of experiment: morphology score (similarity to uninfected cells); higher = more like uninfected cells. The conditions noted are these: 24 h.
Experiment [2] has the same test system. The experiment in a line: SARS-CoV-2 infection rate relative to infected DMSO; higher = more infection, active = 60 or less. The conditions noted are these: 24 h.
Experiment [3] shares this test system. Kind of experiment: inhibition of SARS-CoV-2 cytopathic effect; higher = more antiviral protection, active = above 15. As to conditions: 48 h. Background: Protection from cytopathic effect is a common read-out in antiviral testing.

Each structure is given as a SMILES string.

`CS(=O)(=O)Oc1ccc2c(NC(N)=O)c(C(=O)c3ccc(Cl)cc3Cl)oc2c1` [lirimilast] (10 µM): the morphology score in experiment [1] is 0.204. Besides, the SARS-CoV-2 infection rate in experiment [2] is 101% (inactive).

`CC(C)c1ccc2oc3nc(N)c(C(=O)O)cc3c(=O)c2c1` [amlexanox] (10 µM) yielded a morphology score in experiment [1] of -0.183. The SARS-CoV-2 infection rate in experiment [2] is 111% (inactive).

Take `CNC(=O)CN1CCC(Oc2cc3c(Nc4cccc(Cl)c4F)ncnc3cc2OC)CC1`: the “inhibition of SARS-CoV-2 cytopathic effect” value (shortened to “inhibition”) in experiment [3] (1 nM) was -0.01% (inactive); in experiment [3] (8.33 nM), 0.66% (inactive); in experiment [3] (100 nM) it was -6.91% (inactive); in experiment [3] (833.33 nM) it was -7.8% (inactive); in experiment [3] (10000 nM), -13.6% (inactive).

For `CCCCCCCCCC(=O)OC1(c2ccc(Cl)cc2)CCN(CCCC(=O)c2ccc(F)cc2)CC1` [haloperidol-decanoate] (10 µM), the morphology score in experiment [1] was 0.166. Moreover, in experiment [2], the SARS-CoV-2 infection rate was 96% (inactive).

Turning to `CC(=O)[C@H]1CC[C@H]2[C@@H]3CC=C4C[C@@H](OC(=O)CCC(=O)O)CC[C@]4(C)[C@H]3CC[C@]12C` [pregnenolone-succinate], the “inhibition” value in experiment [3] (1 nM) is 5.34% (inactive); in experiment [3] (8.33 nM), 3.1% (inactive); in experiment [3] (100 nM) it was 3.45% (inactive); in experiment [3] (833.33 nM) it was 5.79% (inactive); in experiment [3] (10000 nM), 5.05% (inactive).

As to `N=C(N)NC(=O)Cc1c(Cl)cccc1Cl` [guanfacine] (10 µM), the morphology score in experiment [1] was 0.255. The SARS-CoV-2 infection rate in experiment [2] is 86% (inactive).

`COc1cc(Nc2c(C#N)cnc3cc(OCCCN4CCN(C)CC4)c(OC)cc23)c(Cl)cc1Cl` [bosutinib] (10 µM) registered a morphology score in experiment [1] of 0.00987. In addition, the SARS-CoV-2 infection rate in experiment [2] was 96.5% (inactive).

For the molecule `Cc1c(C(=O)NN2CCCCC2)nn(-c2ccc(Cl)cc2Cl)c1-c1ccc(Cl)cc1` [rimonabant] (10 µM), the morphology score in experiment [1] came out at 0.17. The SARS-CoV-2 infection rate in experiment [2] was 110% (inactive).

Regarding `Cc1c(CN(C)C(=O)/C=C/c2cnc3c(c2)CCC(=O)N3)oc2ccccc12`, the “inhibition” value in experiment [3] (1 nM) was 0.18% (inactive); in experiment [3] (8.33 nM), -1.15% (inactive); in experiment [3] (100 nM), 1.59% (inactive); in experiment [3] (833.33 nM), 0.21% (inactive); in experiment [3] (10000 nM), -1.4% (inactive).

Consider `COc1ccc2c(c1)CN(C)CC2c1ccc(Cl)c(Cl)c1` (stereo not drawn) [diclofensine], for which the “inhibition” value in experiment [3] (1 nM) is 3.38% (inactive); in experiment [3] (8.33 nM), 2.5% (inactive); in experiment [3] (100 nM), -1.16% (inactive); in experiment [3] (833.33 nM), 3.57% (inactive); in experiment [3] (10000 nM), 1.83% (inactive).

With `CCCCC(F)(F)[C@@]1(O)CC[C@H]2[C@@H](CC(=O)[C@@H]2CCCCCCC(=O)O)O1` [lubiprostone], the “inhibition” value in experiment [3] (1 nM) is -0.41% (inactive); in experiment [3] (8.33 nM), -0.13% (inactive); in experiment [3] (100 nM), -0.73% (inactive); in experiment [3] (833.33 nM), -1.89% (inactive); in experiment [3] (10000 nM), -0.01% (inactive).

As for `C[C@H](Oc1ccc(S(C)(=O)=O)cc1C(=O)N1CCN(c2ncc(C(F)(F)F)cc2F)CC1)C(F)(F)F` [bitopertin] (10 µM), the morphology score in experiment [1] worked out at 0.119. For the same molecule, the SARS-CoV-2 infection rate in experiment [2] was 108% (inactive).

For the molecule `CCC1=C(C)CN(C(=O)NCCc2ccc(S(=O)(=O)NC(=O)N[C@H]3CC[C@H](C)CC3)cc2)C1=O` [glimepiride], the “inhibition” value is -3.26% (inactive) in experiment [3] (1 nM), -2.65% (inactive) in experiment [3] (8.33 nM) and -2.4% (inactive) in experiment [3] (100 nM).

As for `Cc1cccc(C)c1NC(=O)/N=C1\CCCN1C` [xilobam] (10 µM), the morphology score in experiment [1] came to 0.132. Further, the SARS-CoV-2 infection rate in experiment [2] was 102% (inactive).

For the molecule `O=C(O)c1ccc2[nH]cc(CCCCN3CC=C(c4ccccc4)CC3)c2c1` [carmoxirole] (10 µM), the morphology score in experiment [1] was 0.0618. Moreover, the SARS-CoV-2 infection rate in experiment [2] is 96.5% (inactive).

As to `CC[C@H](C)[C@H](NC(=O)[C@H](Cc1ccc(O)cc1)NC(=O)[C@@H](NC(=O)[C@H](CCCNC(=N)N)NC(=O)[C@@H](N)CC(=O)O)C(C)C)C(=O)N[C@@H](Cc1c[nH]cn1)C(=O)N1CCC[C@H]1C(=O)O` (10 µM), the morphology score in experiment [1] amounted to 0.109. Further, in experiment [2], the SARS-CoV-2 infection rate was 104% (inactive).

Turning to `CCOc1c2c(c(OCC)c3ccccc13)C(=O)N(c1ccc(CC(=O)NS(=O)(=O)c3ccccc3)cc1)C2`, the “inhibition” value in experiment [3] (1 nM) is 2.87% (inactive); in experiment [3] (8.33 nM) it was 0.35% (inactive); in experiment [3] (100 nM), 0.73% (inactive); in experiment [3] (833.33 nM), -1.03% (inactive); in experiment [3] (10000 nM), 0.05% (inactive).

Turning to `Cc1cccc(N(C)C(=S)Oc2ccc3ccccc3c2)c1` [tolnaftate], the “inhibition” value in experiment [3] (1 nM) was -0.91% (inactive); in experiment [3] (8.33 nM), 0.08% (inactive); in experiment [3] (100 nM) it was -1.72% (inactive); in experiment [3] (833.33 nM), 1.03% (inactive); in experiment [3] (10000 nM), 3.31% (inactive).

As to `OC[C@H]1O[C@@H](O[C@@H]2[C@H](O)[C@@H](O)[C@H](O[C@H]3[C@H](O)[C@@H](O)C(O)O[C@@H]3CO)O[C@@H]2CO)[C@H](O)[C@@H](O)[C@H]1O` (stereo partly drawn) [4-galactosyllactose], the “inhibition” value in experiment [3] (1 nM) was -1.88% (inactive); in experiment [3] (8.33 nM), -2.42% (inactive); in experiment [3] (100 nM) it was 1.58% (inactive); in experiment [3] (833.33 nM) it was 0.18% (inactive); in experiment [3] (10000 nM) it was -0.03% (inactive).

For `O=C(O)CCCC[C@@H]1SC[C@@H]2NC(=O)N[C@@H]21` [biotin], the “inhibition” value in experiment [3] (1 nM) was 1.38% (inactive); in experiment [3] (8.33 nM), 1.22% (inactive); in experiment [3] (100 nM), -1.51% (inactive); in experiment [3] (833.33 nM) it was 0.93% (inactive); in experiment [3] (10000 nM), 1.95% (inactive).
